In article PMC5540273 (PLoS ONE, 2017):

test system: GAK; conditions: concentration: 1 μM,replicates: in singlicate; n = 1
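Also: KINOMEscan kinase panel screen.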

Structure (SMILES) | %Inh [%]
C=CC(=O)Nc1cc2c(Nc3ccc(F)c(Cl)c3)ncnc2cc1OCCCN1CCOCC1 [GW781483] | 66
CC(C)Nc1cc(-c2ccc3c(N)n[nH]c3c2)nc(N)n1 [GSK2221681] | 0
COc1ccc(C[C@@H](CN)NC(=O)c2cc(Br)c(-c3ccnc4[nH]ccc34)s2)cc1.Cl.Cl [GSK1389063] | 56
Cc1occc1-c1nc(N)c(OC[C@@H](N)Cc2c[nH]c3ccccc23)cc1-c1cc2c(C)n[nH]c2cn1 [GSK1660450] | 87
Cc1ccc2c(-c3ccncc3)c(-c3ccc(F)cc3)nn2c1.Cl [GW461484] | 84
O=C(NCCCN1CCOC1=O)c1cnc(NCc2cc(Cl)ccc2Cl)nc1NC1CCCC1 | 4
Cc1n[nH]c2ccc(-c3cc(OC[C@@H](N)Cc4ccccc4)cnc3-c3ccoc3)cc12.O=C(O)C(F)(F)F.O=C(O)C(F)(F)F [GSK507358] | 82
Cc1cc2cn[nH]c2cc1-c1cccc2c(N)c(C(N)=O)nnc12 | 34
NC(=O)c1cc(-c2ccccc2)cc2c(C3CCNCC3)c[nH]c12 [GSK301362] | 15
Cc1ccc(-n2nc(C(C)(C)C)cc2NC(=O)Nc2ccc(OCCN3CCOCC3)c3ccccc23)cc1 [GW839464] | 0
CC(C)N1C(=O)Cc2cc(Nc3ncc(C(F)(F)F)c(NCc4cccc(S(C)(=O)=O)c4)n3)ccc21 | 14
O=C(NCCNc1ccnc(NCc2ccc(F)cc2)n1)c1cc2ccccc2s1 [GSK1379944] | 33
CNC(=O)c1ccccc1Sc1ccc2c(/C=C/c3ccccn3)n[nH]c2c1 | 10
Nc1nc(Nc2ccccc2)cc(-c2ccc3c(N)n[nH]c3c2)n1 [GSK2225749] | 63
CCN(CC)CCCCNc1ncc2cc(-c3c(Cl)cccc3Cl)c(NC(=O)NC(C)(C)C)nc2n1 | 42
Cc1cc(C(=O)Nc2ccc(Oc3ccc4nc(NC(=O)C5CC5)cn4n3)cc2)nn1-c1ccccc1 | 6
CN(C)CC(O)COc1ccc(Nc2nccc(-c3cnn4nc(N5CCOCC5)ccc34)n2)cc1 (stereo not drawn) [GW767488] | 75
Cl.Cl.Nc1nc(-c2ccc3c(N)n[nH]c3c2)cc(N2CCCC(NC(=O)c3ccccc3)C2)n1 (stereo not drawn) [GSK2286775] | 2
CN(C)CCOc1ccc(-c2cc(-c3c[nH]nc3-c3ccccn3)ccn2)cc1 [GW835314] | 75
C[C@@H]1CCN(C(=O)CC#N)C[C@@H]1N(C)c1ncnc2[nH]ccc12 | 19
Cl.Cl.NC[C@H](CC1CCCCC1)NC(=O)c1cc(Br)c(-c2ccnc3[nH]ccc23)s1 [GSK1581427] | 71
Cl.Cl.NC[C@H](Cc1ccc(C(F)(F)F)cc1)NC(=O)c1cc(Br)c(-c2ccnc3[nH]ccc23)s1 [GSK1487252] | 0
Cl.Oc1cc(-c2nc(-c3ccccc3)[nH]c2-c2ccncc2)ccc1Cl [SB-386023] | 43
C[C@H]1Oc2cc(cnc2N)-c2c(nn(C)c2C#N)CN(C)C(=O)c2ccc(F)cc21 | 25
C[C@@H](Oc1cc(-c2cnn(C3CCNCC3)c2)cnc1N)c1c(Cl)ccc(F)c1Cl | 2
CCn1c(-c2nonc2N)nc2c(C#CC(C)(C)O)nc(OCCN)cc21.Cl.Cl [GSK902056] | 9
CCN(CC)CCOc1ccc(Nc2ncc3cc(-c4c(Cl)cccc4Cl)c(=O)n(C)c3n2)cc1 [SB-601273] | 97
